Results from the supplement of paper PMC9844399.
Counter-ions that a name gives are not always drawn.

What follows are molecules tested on HeLa (assay: nuclear count per well, robust Z-score vs DMSO; higher = more cells (less toxicity)). Conditions: 10 µM; 6 h.
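For MALAT1 nuclear FISH intensity, robust Z-score vs DMSO in this document: High-content confocal imaging of branched-DNA amplified FISH in 384-well plates, Hoechst-defined nuclei, score is well value minus plate DMSO median over DMSO robust SD, four wells per compound.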
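For nuclear count per well, robust Z-score vs DMSO in this document: Hoechst-stained nuclei counted by automated confocal imaging of four fields per well in 384-well plates, with the robust Z-score based on the per-plate DMSO median and robust SD.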

| SMILES | nuclear count per well |
| --- | --- |
| CCc1c2c(nc3ccc(OC(=O)N4CCC(N5CCCCC5)CC4)cc13)-c1cc3c(c(=O)n1C2)COC(=O)[C@]3(O)CC [Irinotecan (hydrochloride)] | -1.09 |
| Cc1ccc(N(CC2=NCCN2)c2cccc(O)c2)cc1 [Phentolamine hydrochloride] | 0.226 |
| COC(=O)[C@H]1[C@H]2C[C@@H]3c4[nH]c5cc(OC)ccc5c4CCN3C[C@H]2C[C@@H](OC(=O)c2cc(OC)c(OC)c(OC)c2)[C@@H]1OC [Reserpine] | 1.03 |
| Cc1nc2n(c(=O)c1CCN1CCC(c3noc4cc(F)ccc34)CC1)CCCC2 [Risperidone] | 0.571 |
| CC/C(=C(\c1ccccc1)c1ccc(OCCN(C)C)cc1)c1ccccc1 [Tamoxifen Citrate] | 0.359 |

These molecules were tested on HeLa (assay: MALAT1 nuclear FISH intensity, robust Z-score vs DMSO; higher = more nuclear MALAT1 lncRNA, active = -3 or less). Conditions: 10 µM; 6 h.

| SMILES | MALAT1 nuclear FISH intensity |
| --- | --- |
| CC1(C)O[C@@H]2[C@@H](CO[C@@]3(COS(N)(=O)=O)OC(C)(C)O[C@@H]23)O1 [Topiramate] | 0.117 (inactive) |
| O=C(NCCCNc1nc(Nc2cccc(CN3CCOCC3)c2)ncc1C1CC1)C1CCC1 | -1.71 (inactive) |
| NC(N)=Nc1nc(CSCC/C(N)=N/S(N)(=O)=O)cs1 [Famotidine] | -0.447 (inactive) |
| Clc1ccc2c(c1)CCc1cccnc1C2=C1CCNCC1 [Desloratadine] | -0.271 (inactive) |
| COc1cccc2c1C(=O)c1c(O)c3c(c(O)c1C2=O)C[C@@](O)(C(=O)CO)C[C@@H]3O[C@H]1C[C@H](N)[C@@H](O)[C@H](C)O1 | -1.13 (inactive) |
| CC(=O)[C@@]1(O)CC[C@H]2[C@@H]3C[C@H](C)C4=CC(=O)C=C[C@]4(C)[C@@]3(F)[C@@H](O)C[C@@]21C [Fluorometholone] | 1.44 (inactive) |
| O=C1c2cccc3c2[C@H](CCC3)CN1[C@@H]1CN2CCC1CC2 | 0.372 (inactive) |
| CCN(CCO)CCCC(C)Nc1ccnc2cc(Cl)ccc12 (centres undefined) [Hydroxychloroquine] | 0.278 (inactive) |
| COC(=O)c1ccc(O)cc1 [Methylparaben] | -0.359 (inactive) |
| O=P(O)(O)C(O)(Cn1ccnc1)P(=O)(O)O [Zoledronic acid] | -0.895 (inactive) |
| COc1ccc(-c2ccc3cc(C(=O)O)ccc3c2)cc1C12CC3CC(CC(C3)C1)C2 [Adapalene] | -0.946 (inactive) |
| Cc1cnc(C(=O)NCCc2ccc(S(=O)(=O)NC(=O)NC3CCCCC3)cc2)cn1 [Glipizide] | 1.26 (inactive) |
| Nc1c(CC(=O)O)cccc1C(=O)c1ccc(Br)cc1 [Bromfenac] | -1.47 (inactive) |
| Cc1cn[nH]c1 [Fomepizole] | 0.179 (inactive) |
| COc1ccnc(C[S+]([O-])c2nc3cc(OC(F)F)ccc3[nH]2)c1OC (centres undefined) [Pantoprazole] | 1.09 (inactive) |
| CCc1nc(N)nc(N)c1-c1ccc(Cl)cc1 [Pyrimethamine] | -0.304 (inactive) |
| O=C(O)C(S)=Cc1c[nH]c2ccc(F)cc12 | 0.716 (inactive) |
| CN(C)CCCN1c2ccccc2Sc2ccc(Cl)cc21 | -0.171 (inactive) |
| Cc1nccn1CC1CCc2c(c3ccccc3n2C)C1=O (centres undefined) [Ondansetron] | -0.471 (inactive) |
| O=C1Nc2ccc(Cl)cc2[C@@](C#CC2CC2)(C(F)(F)F)O1 [Efavirenz] | 0.436 (inactive) |

| SMILES | MALAT1 nuclear FISH intensity |
| --- | --- |
| CCN(CC)CCOC(=O)C1(C2CCCCC2)CCCCC1 | 1.14 (inactive) |
| COc1cc2c3cc1Oc1c(OC)c(OC)cc4c1[C@@H](Cc1ccc(OC(=O)c5ccc([N+](=O)[O-])cc5)c(c1)Oc1ccc(cc1)C[C@@H]3N(C)CC2)N(C)CC4 | 1.07 (inactive) |
| COc1ccc2c(c1)c(CC(=O)O)c(C)n2C(=O)c1ccc(Cl)cc1 [Indomethacin] | -0.0795 (inactive) |
| COc1ccc(C[C@H](N)C(=O)N[C@H]2[C@@H](O)[C@H](n3cnc4c(N(C)C)ncnc43)O[C@@H]2CO)cc1 [Puromycin.2HCl] | 2.03 (inactive) |
| N=C(N)N | -0.363 (inactive) |
| CC(=O)NC(C)(C)C(=O)N1CCC[C@H]1C(=O)NC(C)(C)C(=O)N[C@@H](C)C(=O)NC(C)(C)C(=O)N[C@@H](C)C(=O)N[C@@H](CCC(N)=O)C(=O)NC(C)(C)C(=O)N[C@H](C(=O)NC(C)(C)C(=O)NCC(=O)N[C@@H](CC(C)C)C(=O)NC(C)(C)C(=O)N1CCC[C@H]1C(=O)N[C@H](C(=O)NC(C)(C)C(=O)NC(C)(C)C(=O)N[C@@H](CCC(=O)O)C(=O)N[C@@H](CCC(N)=O)C(=O)N[C@H](CO)Cc1ccccc1)C(C)C)C(C)C [Alamethicin] | -1.85 (inactive) |
| CCCCCCCCCCCCC/C=C/[C@@H](O)[C@H](CO)NC(=O)CCCCCCCCCCCCCCC [C16 Ceramide] | 0.493 (inactive) |
| CC(C)(Oc1ccc(CCNC(=O)c2ccc(Cl)cc2)cc1)C(=O)O [bezafibrate] | 0.066 (inactive) |
| COc1cc2ncnc(Nc3cccc(Cl)c3)c2cc1OC | -0.787 (inactive) |
| Cc1cccc(C)c1OCC(C)N (centres undefined) | -0.315 (inactive) |
| CCCCCC[C@@H]([C@@H](C)O)n1cnc2c(N)ncnc21 (racemic) | -1.31 (inactive) |
| C[C@H]1CC[C@@]2(OC1)O[C@H]1C[C@H]3[C@@H]4CC[C@@H]5C[C@@H](O[C@@H]6O[C@H](CO)[C@H](O)[C@H](O)[C@H]6O[C@@H]6O[C@H](CO)[C@@H](O)[C@H](O)[C@H]6O)CC[C@]5(C)[C@H]4CC[C@]3(C)[C@H]1[C@@H]2C [Timosaponin A-III] | -0.716 (inactive) |
| CC1=C(/C=C/C(C)=C\C=C\C(C)=C\C(=O)O)C(C)(C)CCC1 [Alitretinoin] | -1.31 (inactive) |
| C#C[C@]1(O)CC[C@H]2[C@@H]3CCc4cc(O)ccc4[C@H]3CC[C@@]21C [Ethinyl Estradiol] | 0.585 (inactive) |
| CCc1c2c(nc3ccc(OC(=O)N4CCC(N5CCCCC5)CC4)cc13)-c1cc3c(c(=O)n1C2)COC(=O)[C@]3(O)CC [Irinotecan (hydrochloride)] | 1.21 (inactive) |
| Cc1ccc(N(CC2=NCCN2)c2cccc(O)c2)cc1 [Phentolamine hydrochloride] | 0.687 (inactive) |
| COC(=O)[C@H]1[C@H]2C[C@@H]3c4[nH]c5cc(OC)ccc5c4CCN3C[C@H]2C[C@@H](OC(=O)c2cc(OC)c(OC)c(OC)c2)[C@@H]1OC [Reserpine] | -0.116 (inactive) |
| Cc1nc2n(c(=O)c1CCN1CCC(c3noc4cc(F)ccc34)CC1)CCCC2 [Risperidone] | -0.681 (inactive) |
| CC/C(=C(\c1ccccc1)c1ccc(OCCN(C)C)cc1)c1ccccc1 [Tamoxifen Citrate] | 0.495 (inactive) |
